Screening results deposited in PubChem BioAssay by several laboratories.
The full list was thinned out, with hits kept by preference.
GC-B act – GC-B (human) receptor activation; HEK293-GC-B cells, CNP EC30, cGMP TR-FRET; 0% at EC30 CNP, 100% saturating CNP; P20594; AID 1920062; activation, % at 10 µM; hit rate 0.11% among 370,000;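 active = activation at 10 µM reaching about 35% in either raw or pattern-adjusted values, limit read from the data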
GC-A act – GC-A (human) enzyme activation | P16066 | HEK293 GC-A cells, cGMP TR-FRET, EC30 ANP; 0% at EC30 ANP, 100% saturating ANP | activation, % at 10 µM | hit rate 0.14% among 370,000; in the data active = activation above about 40%
ALR inh – blocks human ALR sulfhydryl oxidase activity; P55789; purified ALR, DTT oxidation, H2O2 HRP-luminol luminescence; inhibition, % (no concentration beside the values); hit rate 3.8% among 290,000;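 active = mean replicate inhibition above about 79%, with every replicate also reaching it, limit read from the data; inconclusive = only one of the two criteria met; inactive = mean below limit and not every replicate reaching it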
HDAC3 inhib – human HDAC3 inhibition. O15379. recombinant HDAC3, fluorogenic peptide/trypsin coupled, fluorescence. inhibition, % at 8.3 µM. hit rate 0.15% among 320,000; in the data active = inhibition above about 26%, passing the limit was not always enough; inconclusive = no clear call, values can overlap the other calls
* hit, by the source's call; ? = inconclusive; . = no result shown.

SMILES	GC-B act	GC-A act	ALR inh	HDAC3 inhib
CC(=O)Nc1ccc(SCC(=O)N(CCC#N)c2cc(C)cc(C)c2)cc1	-6	-7	98*	1
O=S1(=O)N[C@H](Cc2ccccc2)COc2cccc(N3CCC[C@@H]3CO)c21	4	-2	.	.
COc1ccc(OC)c2c1C(=O)c1ccccc1C2=O	-4	-2	.	2
O=C1C=C(c2ccc(F)nc2)C[C@@H](c2ccc3c(c2)OCO3)C1	5	1	-17	-2
CCN(CC)c1ccc(Nc2nc(N3CCOCC3)c3ccccc3n2)cc1	10	10	99*	15
Cc1ccc(CNC(=O)CSc2nccn(-c3ccc(C)c(F)c3)c2=O)cc1	-4	-1	98*	-1
O=C(O)CCNC(=O)/C(=C\c1ccco1)NC(=O)c1ccco1	7	2	-2	8
CC(Cc1ccc(O)c(O)c1)C(C)Cc1ccc(O)c(O)c1 (stereo not given)	.	.	99*	17
CCCn1cnc2cc(NCc3cccc(OC)c3O)ccc21	-2	-3	85*	1
CN(C)c1ccc(N=Nc2ccccc2C(=O)OCC(=O)NC2CCCC2)cc1	-3	4	97*	0
OC[C@@H]1CN(Cc2ccco2)C[C@H](n2cnc3c(NCc4ccc(F)cc4)ncnc32)O1	0	1	.	.
Cc1ccc(C(=O)OC(C(=O)O)C(OC(=O)c2ccc(C)cc2)C(=O)O)cc1 (stereo not given)	3	2	19	-6
COc1cccc(-n2c(=O)n(Cc3ccccc3)c(=O)c3[nH]cnc32)c1C	2	6	1	-6
COc1ccccc1NC(=O)CSC1=NC(=O)C(NC(C)=O)C(=O)N1 (stereo not given)	-7	1	.	-1
CCOC(=O)CN1CCC(c2cc(-c3ccc(Cl)cc3)n[nH]2)CC1	-5	62*	-3	-3
COC(=O)c1ccc(NC(=O)CSc2nn3c(=O)c(C)nnc3s2)cc1	2	1	93*	1
Cc1[nH]oc(=O)c1N=Nc1c(Cl)cccc1Cl	-2	1	92*	3
Oc1ccc(-c2csc(Nc3ccccn3)n2)c(O)c1	0	6	93*	?
c1ccc(Cn2nnnc2C(c2ccccn2)N2CCN(c3ccccc3)CC2)cc1 (stereo not given)	4	0	98*	-12
Cc1ccc(NC(=O)NNS(=O)(=O)c2ccc(Br)cc2)cc1	4	-1	-7	-3
O=S(=O)(c1cccc2cccnc12)N1CCc2ccccc21	-8	-5	-1	-1
COCCNC(=S)Nc1ccc(N2CCCCC2)cc1	10	5	99*	-3
O=C(C(=O)N1CCC(CNC(=O)c2sc3ccccc3c2Cl)CC1)c1cccs1	0	0	.	.
COc1ccc(C=CC(=O)c2ccc([N+](=O)[O-])cc2)cc1	-6	0	.	.
Cc1ccc(NCc2nnc(SCC(N)=O)n2CC2CCCO2)c(C)c1 (stereo not given)	-1	3	89*	-3
SMILES	GC-B act	GC-A act	ALR inh	HDAC3 inhib
O=C(N/N=C/c1ccccn1)c1ccc(Br)cc1	9	11	-6	3
Brc1ccc(C2=NC(Cc3ccccc3)CO2)cc1 (stereo not given)	-8	0	-7	-1
NC(=O)[C@H]1CC2(CC(c3cccc(NC(=O)[C@H]4CCC(=O)N4)c3)=NO2)CN1C(=O)c1cc([N+](=O)[O-])cc([N+](=O)[O-])c1 (stereo not given in full)	2	-3	.	39*
CCOc1cc(/C=N/NC(=O)c2ccc(=O)n(C)c2)ccc1O	3	-2	99*	?
Cc1cc(C(=O)NNc2c(Cl)cccc2Cl)no1	-1	-1	16	-1
N#C/C(=C\c1ccc(O)c(O)c1)C(=O)Nc1cccc2ncccc12	-11	-6	99*	3
COC1=C/C(=C/c2c(N)n3nc(CC(=O)N4CCCC4)sc3nc2=O)C=CC1=O	-1	-3	84*	3
O=C(c1cc(-c2ccc(O)cc2)on1)N1CCCC1	-2	1	99*	2
CC1(C)CC(=O)C2=C(C1)Nc1ccccc1NC2c1ccc2c(c1)OCO2 (stereo not given)	-9	-8	99*	-1
COC(=O)[C@H]1C[C@@]2(C)c3ccccc3N(C(=O)OC(C)(C)C)[C@H]2N1C(=O)OC(C)(C)C	-18	-13	.	.
Nc1nnc(SCC(=O)NNC(=O)c2ccccc2F)s1	3	5	.	.
CC(=O)Nc1ccc(SCC(=O)c2cc(C)ccc2C)cc1	3	-3	98*	7
Cc1ccn2c(NC3CCCC3)c(-c3cccs3)nc2c1	3	9	64	-12
Cc1ccc(S(=O)(=O)c2ccc([N+](=O)[O-])cn2)cc1	4	9	89*	-11
O=C(NCCCn1ccnc1)C(=O)NCC(c1cccnc1)N1CCN(c2ccccc2)CC1 (stereo not given)	-1	0	99*	-2
CCS(=O)(=O)Nc1c(C(=O)OC)[nH]c2ccccc12	1	-2	60	12
COc1cc(OC)cc(-c2nnc(SCc3cccnc3)o2)c1	-4	0	-4	-1
CC(COc1ccc(Cl)cc1)CN1CCC(C(O)(c2ccccc2)c2ccccc2)CC1 (stereo not given)	-5	-8	.	.
Cc1ccc(S(=O)(=O)Nc2c(C(=O)O)[nH]c3ccccc23)cc1C	-2	-1	98*	2
COc1ccc(/C=C2\Sc3ccc(C(=O)NC4CC4)cc3N(C)C2=O)cc1OC	39*	30	0	3
O=C(NCc1ccccc1)c1cccc(NC(=O)C2CCCC2)c1	1	-3	.	.
COCCn1nnnc1C(CC(C)C)N1CCN(c2cccc(OC)c2)CC1 (stereo not given)	1	-3	.	.
COc1ccc(NC2CCCN(C(=O)CSc3ccccc3)C2)cc1 (stereo not given)	-1	5	99*	0
Cc1cccc(C)c1NC(=O)CNC(=O)CNC(=O)c1ccc2c(c1)OCO2	4	2	-5	7
O=C(/C=C/c1ccccc1Cl)OCC(=O)N1CCCC1	-2	5	7	0
SMILES	GC-B act	GC-A act	ALR inh	HDAC3 inhib
CSc1ccccc1NC(=O)CN(C)C(=O)C1CCN(C(=O)Nc2ccccc2)CC1	4	3	1	1
C[C@H](CO)N1C[C@H](C)[C@@H](CN(C)C(=O)Nc2ccccc2)Oc2c(NC(=O)C3CCCCC3)cccc2C1=O	10	-1	3	-4
COc1cc(NC(=O)CN2C(=O)C(c3ccccc3)=NC2(C)C)cc(OC)c1	1	2	97*	-6
COC(=O)c1ccc(N2NC(=O)/C(=C/c3ccc(OC)c(OC)c3)C2=O)cc1	-6	15	12	0
O=C(NCC1CCN(C(=O)C(=O)c2cc3ccccc3o2)CC1)c1ccc2c(c1)OCC2	0	0	.	.
CCOc1ccc(Cn2c(C)nc([N+](=O)[O-])c2SCC(O)CCl)cc1[N+](=O)[O-] (stereo not given)	-4	6	1	21
Cc1ccc(C)c(NCc2n[nH]c(=S)n2-c2ccccc2)c1	-2	-1	86*	12
Nc1ccccc1Sc1c[nH]c2ccccc12	2	3	99*	9
Cc1ccc(C(O)c2ncc(-c3ccccc3F)[nH]2)c(C)c1 (stereo not given)	4	4	.	.
Cc1ccc(NC(=O)CSCC#N)cc1	6	6	99*	1
